The record followed here is PubChem BioAssay (NCATS).

A short description of experiment [1]: AP1 Signaling Pathway (AID 357; active = well fitted curve in either direction with a large enough effect, not every such curve was filed as active; note: % is set by controls: 0 for no effect and ±100 for the full control effect). An outline of the steps:
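ME-180 cells with beta-lactamase reporter under AP-1 response element, stimulated with EC50 EGF; compounds tested in titration series, 5 h at 37 °C. CCF4 substrate added 2.5 h at room temperature; 460/530 nm emission ratio gave %activity and AC50.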

Experiment [2] can be described thus: NFAT Signaling Pathway (AID 444; active = well fitted curve in either direction with a large enough effect, not every such curve was filed as active;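 note: carbachol stimulus at about its EC50 of 1 µM final; % is set by controls: 0 for no effect and ±100 for the full control effect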). The note with it: Jurkat NFAT-bla M1, carbachol, beta-lactamase ratio, 5 h; at 17.2 µM (top of the series) unless noted. The gist of the method: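 Read-out: CCF4 FRET ratio (460 nm/530 nm) after 1 h RT dye loading, used for %activity and AC50 from titration series. Cells: Jurkat NFAT-β-lactamase/M1 line, treated with compound plus 1 uM carbachol for 5 h, 37 °C.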

The nature of experiment [3]: Stat Signaling Pathway (AID 446; active = well fitted curve in either direction with a large enough effect, not every such curve was filed as active;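 note: ME-180 cervical cancer cells given 40 pM IL-6 alongside compound; SIE-controlled beta-lactamase reporter measured as 460/530 nm FRET emission ratio; % is set by controls: 0 for no effect and ±100 for the full control effect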). The gist of the method: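 Emission at 460 and 530 nm (excitation 405 nm) reports SIE-controlled beta-lactamase in ME-180 cells. Cells received compound with 40 pM IL-6 for 5 hrs at 37 C; data scaled between 300 pM IL-6 and 125 nM JAK-inhibitor controls.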
Experiment [4] has as its target Glucocorticoid receptor (Homo sapiens) (UniProt P04150). The experiment is described as follows: GR-GFP Redistribution (AID 450;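 active = compounds whose dose series gives a full or clear partial fitted curve of increased nuclear translocation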; note: potency is the fitted concentration of half-maximal effect). The note with it: U2OS GR-GFP nuclear translocation, laser cytometry, 2 h.
Experiment [5] deals with Mitogen-activated protein kinase 10 (Mus musculus) (UniProt Q61831). The experiment is described as follows: JNK3 AlphaScreen Assay (AID 530; active = well fitted curve in either direction with a large enough effect, not every such curve was filed as active;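 note: kinase came from lysate of stimulated human HepG2 cells; signal reports phosphorylation of biotinylated GST-cJun 1-79 at Ser73 with 10 µM ATP; % is set by controls: 0 for no effect and ±100 for the full control effect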). An outline of the steps:
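Kinase buffer: 20 mM Tris-HCl pH 7.6, 10 mM MgCl2, 1 mM DTT, 0.1 mM Na3VO4, 0.01% Tween-20; ATP 10 uM. Substrate biotin-GST-cJun(1-79), enzyme from activated HepG2 lysates. Detection by Ser73 phospho-antibody AlphaScreen.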
For orientation: Bead proximity is the source of the signal in Alpha formats.

Experiment [6] has as its target 3',5'-cyclic-AMP phosphodiesterase 4B (Homo sapiens) (UniProt Q07343). In words: qHTS Assay for Inhibitors of PDE-IV (AID 607; active = well fitted activation curve with a large enough effect in the main read-out, with a control signal flat, not every such curve was filed as active; note: % of control where 0% means no effect). An outline of the steps:
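The readout is membrane depolarisation from a cAMP-sensing CNG channel, detected with a potential dye at ex 535/em 590. Cells were HEK293-derived (endogenous PDE-IV) at 1000 cells/well, titrated up to 22.9 uM final.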
A general note: In qHTS, concentration-response curves come from the screen itself.

Experiment [7] in a line: qHTS Assay for Lipid Storage Modulators (AID 1519; calls by dose curve). The settings on record: Drosophila S3 cells, BODIPY lipid droplet/cell ratio, laser cytometry, cells loaded with oleic acid; for activity change, negative = inhibition: at 25.7 µM (top of the series). An outline of the steps: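 Cells seeded at 5,000 per well were treated with compounds over a concentration series and loaded with oleic acid (400 uM, as added). Lipid droplet fluorescence (488 nm excitation, 500-530 nm channel) was read by laser-scanning cytometry and normalized to 20 uM Triacsin C.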

In experiment [8] the target is Ubiquitin carboxyl-terminal hydrolase 1 (Homo sapiens) (UniProt O94782). The experiment is described as follows: Inhibitors of USP1/UAF1: Pilot qHTS (AID 504865).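 Note: rhodamine fluorescence freed from ubiquitin-rhodamine substrate followed over time; top concentration of the series differs between compounds; % is set by controls: 0 for no effect and ±100 for the full control effect; nearly all actives have a fitted effect of over 35% in size.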 An outline of the steps:
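Enzyme-free wells gave the negative control, while test wells held 1nM USP1/UAF1 preincubated with compound for 15 min at room temperature. Ub-Rho at 150nM final started the reaction, and fluorescence at 480/540 nm was recorded kinetically.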

Experiment [9] is described as follows: qHTS profiling for inhibitors of Plasmodium falciparum proliferation (AID 504749).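 Note: 0% = DMSO vehicle and full inhibition = artemisinin control; nearly all actives have a fitted effect of over 60% in size.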 The settings on record: P. falciparum in erythrocytes, SYBR Green DNA, 72 h. An outline of the steps: (§1)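 In a 72 h erythrocytic culture (37 C, humidified, 5% CO2) at 2.5% hematocrit and 0.3% starting parasitemia, compounds were tested; SYBR Green I in detergent lysis buffer stained parasite DNA overnight.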

For another experiment, the system named is C2A. Described as above. The settings on record: P. falciparum in erythrocytes, SYBR Green DNA, 72 h; series mostly up to 12.8 µM. The gist of the method: as §1
The next experiment relates to CP191. The experiment is described as above. The note with it: P. falciparum in erythrocytes, SYBR Green DNA, 72 h; series mostly up to 12.8 µM. The gist of the method: as §1
The next experiment relates to CP238. The description is as above. The note with it: P. falciparum in erythrocytes, SYBR Green DNA, 72 h; series mostly up to 12.8 µM. An outline of the steps: as §1
A further experiment concerns CP250. The experiment is described as above. The settings on record: P. falciparum in erythrocytes, SYBR Green DNA, 72 h; series mostly up to 12.8 µM. The gist of the method:
as §1

A further experiment deals with FAB9. Described as above. The settings on record: P. falciparum in erythrocytes, SYBR Green DNA, 72 h; series mostly up to 12.8 µM. The gist of the method: as §1
The next experiment concerns JCK. The experiment is described as above. The settings on record: P. falciparum in erythrocytes, SYBR Green DNA, 72 h; series mostly up to 12.8 µM. An outline of the steps:
as §1

The next experiment concerns PC49. Described as above. The settings on record: P. falciparum in erythrocytes, SYBR Green DNA, 72 h; series mostly up to 12.8 µM. The gist of the method: as §1
A further experiment deals with SC27B. The experiment is described as above. The settings on record: P. falciparum in erythrocytes, SYBR Green DNA, 72 h; series mostly up to 12.8 µM. The gist of the method: as §1
The next experiment concerns CP217. The experiment is described as above. The note with it: P. falciparum in erythrocytes, SYBR Green DNA, 72 h; series mostly up to 12.8 µM. The gist of the method: as §1
The subject of another experiment is CP256. The description is as above. The note with it: P. falciparum in erythrocytes, SYBR Green DNA, 72 h; series mostly up to 12.8 µM. The gist of the method: as §1
For experiment [10], the target named is Glucocorticoid receptor (Homo sapiens) (UniProt P04150). The experiment is described as follows: GR-EFC Redistribution (AID 451; calls by dose curve; note: potency is the fitted concentration of half-maximal effect). The note with it: CHO-K1 GR-EFC translocation, beta-gal luminescence, 2 h. The gist of the method: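 Translocation of GR-ED fusion to nuclear EA restores b-gal, read by luminescence after 1 h room-temperature detection. Engineered CHO-K1 biosensor cells, 1,000/well, exposed 2 h at 37 C to titrations up to 46 uM final.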
Chain of Glucocorticoid receptor (Homo sapiens) (P04150 whole entry, looked up, the tested form may be a part): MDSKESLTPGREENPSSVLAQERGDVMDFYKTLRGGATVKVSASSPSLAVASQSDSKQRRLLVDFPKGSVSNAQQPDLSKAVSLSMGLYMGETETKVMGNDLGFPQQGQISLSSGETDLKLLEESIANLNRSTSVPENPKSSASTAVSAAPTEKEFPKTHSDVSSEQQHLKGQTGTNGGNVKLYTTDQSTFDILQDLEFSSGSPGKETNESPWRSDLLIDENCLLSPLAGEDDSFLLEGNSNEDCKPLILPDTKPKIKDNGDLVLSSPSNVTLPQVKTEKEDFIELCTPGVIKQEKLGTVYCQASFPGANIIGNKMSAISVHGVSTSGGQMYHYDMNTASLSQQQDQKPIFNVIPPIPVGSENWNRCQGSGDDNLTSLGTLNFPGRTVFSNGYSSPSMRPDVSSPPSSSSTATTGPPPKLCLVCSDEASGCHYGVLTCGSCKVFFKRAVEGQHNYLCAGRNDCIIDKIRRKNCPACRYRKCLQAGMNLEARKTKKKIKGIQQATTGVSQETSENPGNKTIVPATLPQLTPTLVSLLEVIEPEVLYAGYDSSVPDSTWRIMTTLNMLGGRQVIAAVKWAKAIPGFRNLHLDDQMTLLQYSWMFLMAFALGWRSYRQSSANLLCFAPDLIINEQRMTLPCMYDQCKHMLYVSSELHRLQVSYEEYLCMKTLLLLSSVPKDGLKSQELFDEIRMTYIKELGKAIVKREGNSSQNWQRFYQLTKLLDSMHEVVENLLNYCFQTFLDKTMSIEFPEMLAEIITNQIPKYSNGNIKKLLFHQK

Where [11] appears, read: measured here: cell count channel max response.
Where [12] appears, read: measured here: lipid channel max response.
Setting [13] is: at 28.7 µM (top of the series), parasite line A.
Setting [14] is: at 28.7 µM (top of the series), parasite line B.

Results filed as inconclusive are left out. Active and inactive are the calls of the source. Unless noted, calls come from the whole dose curve; as a rule, active = well fitted inhibition curve with a large enough effect; inconclusive = small, poorly fitted or top-dose-only effect; inactive = flat fitted curve, though single readings scatter.

Chain of Ubiquitin carboxyl-terminal hydrolase 1 (Homo sapiens) (O94782 whole entry, looked up): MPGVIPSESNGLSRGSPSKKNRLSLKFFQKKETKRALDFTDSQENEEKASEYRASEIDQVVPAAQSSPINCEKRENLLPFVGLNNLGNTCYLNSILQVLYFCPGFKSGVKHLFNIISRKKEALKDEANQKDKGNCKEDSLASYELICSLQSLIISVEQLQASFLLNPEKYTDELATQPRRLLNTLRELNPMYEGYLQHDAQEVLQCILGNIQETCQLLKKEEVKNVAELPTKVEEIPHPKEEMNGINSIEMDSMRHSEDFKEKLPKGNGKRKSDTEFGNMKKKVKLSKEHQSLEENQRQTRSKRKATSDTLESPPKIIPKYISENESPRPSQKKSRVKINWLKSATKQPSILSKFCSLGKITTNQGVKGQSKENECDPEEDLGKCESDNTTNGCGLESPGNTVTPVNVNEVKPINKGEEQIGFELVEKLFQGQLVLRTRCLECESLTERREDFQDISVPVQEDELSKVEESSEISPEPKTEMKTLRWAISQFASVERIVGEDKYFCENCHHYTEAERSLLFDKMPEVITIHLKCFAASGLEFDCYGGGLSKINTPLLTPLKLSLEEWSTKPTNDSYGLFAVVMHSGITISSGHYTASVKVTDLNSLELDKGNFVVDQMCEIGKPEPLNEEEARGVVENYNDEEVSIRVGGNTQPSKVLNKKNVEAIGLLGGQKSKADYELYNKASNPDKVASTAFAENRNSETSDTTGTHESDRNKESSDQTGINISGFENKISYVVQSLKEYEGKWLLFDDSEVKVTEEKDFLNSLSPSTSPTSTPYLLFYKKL
Chain of 3',5'-cyclic-AMP phosphodiesterase 4B (Homo sapiens) (Q07343 whole entry, looked up): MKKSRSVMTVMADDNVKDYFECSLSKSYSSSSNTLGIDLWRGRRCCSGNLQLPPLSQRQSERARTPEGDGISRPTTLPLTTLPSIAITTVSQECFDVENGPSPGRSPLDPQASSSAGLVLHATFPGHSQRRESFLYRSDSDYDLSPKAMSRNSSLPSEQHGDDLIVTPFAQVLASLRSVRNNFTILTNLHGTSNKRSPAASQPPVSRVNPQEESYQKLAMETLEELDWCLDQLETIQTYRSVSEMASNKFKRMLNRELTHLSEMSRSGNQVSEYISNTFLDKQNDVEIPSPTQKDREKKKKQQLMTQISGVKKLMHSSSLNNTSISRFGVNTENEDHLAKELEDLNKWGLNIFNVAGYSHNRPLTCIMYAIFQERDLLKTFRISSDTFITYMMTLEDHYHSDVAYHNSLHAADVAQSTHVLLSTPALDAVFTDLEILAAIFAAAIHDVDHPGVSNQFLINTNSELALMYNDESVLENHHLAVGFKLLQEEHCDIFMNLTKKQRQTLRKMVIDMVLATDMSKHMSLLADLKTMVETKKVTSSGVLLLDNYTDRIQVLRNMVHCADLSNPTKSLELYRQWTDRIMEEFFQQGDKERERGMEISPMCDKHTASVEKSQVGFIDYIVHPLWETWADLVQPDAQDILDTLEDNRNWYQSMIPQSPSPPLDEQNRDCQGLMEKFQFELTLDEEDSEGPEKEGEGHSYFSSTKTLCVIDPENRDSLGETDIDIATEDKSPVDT

For the compound `CO[C@H]1[C@H](O[C@H]2O[C@@H](C)[C@@H](O[C@@H]3C[C@](C)(O)[C@H](O)[C@H](C)O3)[C@@H](N(C)C)[C@@H]2O)[C@@H](CC=O)C[C@@H](C)[C@@H](O[C@H]2CC[C@H](N(C)C)[C@H](C)O2)/C=C\C=C/C[C@@H](C)OC(=O)C[C@H]1O`, the outcome in [1], in [3] and in experiment [6] was inactive. Besides, the activity change, negative = inhibition in experiment [2] was 7.86% (inactive); in experiment [7], -1.68% (inactive). The Potency in experiment [4] is > 20.6 µM (inactive). The Potency result (in [5]; in [8]; in the experiment on C2A; in the experiment with CP191; with CP238; in the experiment with CP250) was “inactive” in each case. In addition, the Potency entry in the experiment on FAB9, with JCK, with PC49 and with SC27B was “inactive” in each case. Moreover, the max response in experiment [7] (setting [11]) was -9.34%; in experiment [7] (setting [12]), -16.8%. Moreover, in [9] (at 12.8 µM (top of the series), parasite line A), the activity, negative = inhibition was -18% (inactive).
For the compound `CCN[C@@H]1C[C@H](N)[C@H](O[C@H]2OC(CN)=CC[C@H]2N)[C@@H](O)[C@H]1O[C@H]1OC[C@@](C)(O)[C@@H](NC)[C@@H]1O`, the compound was classed as inactive in experiment [1], in [3] and in [6]. The figures for the activity change, negative = inhibition in experiment [2] and in [7] were -14.4% (inactive) and -1.78% (inactive), respectively. Besides, the Potency entry (in experiment [5]; in the experiment with C2A; in the experiment on CP191; in the experiment with CP217; with CP238; in the experiment on CP250) was “inactive” in each case. Moreover, the Potency entry in the experiment on CP256, in the experiment with FAB9, with JCK, in the experiment on PC49 and with SC27B was “inactive” throughout. For the same compound, the max response is -6.32% in experiment [7] (setting [11]) and -1.8% in experiment [7] (setting [12]). Also, the activity, negative = inhibition in [9] (setting [13]) was 6.1% (inactive); in [9] (setting [14]) it was 14.9% (inactive).
In the case of `CC(=O)OCC(=O)[C@@]1(OC(C)=O)[C@H](C)C[C@H]2[C@@H]3C[C@H](F)C4=CC(=O)C=C[C@@]4(C)[C@]3(F)[C@H](O)C[C@@]21C`, the result in [1], in experiment [3] and in experiment [6] was inactive. For the same compound, the activity change, negative = inhibition in [2] was 4% (inactive); in [7], -2.11% (inactive). Also, in experiment [10], the Potency is 0.0775 µM (active). Moreover, the Potency result in experiment [5] and in experiment [8] was “inactive” each time. Besides, the results for the max response in experiment [7] (setting [11]) and in experiment [7] (setting [12]) were -15.4% and -17.2%, respectively.
On to `CC[C@H](CC[C@H](C)[C@@H]1CC[C@@H]2[C@H]3CC=C4C[C@@H](O)CC[C@]4(C)[C@H]3CC[C@]21C)C(C)C`, for which the compound was classed as inactive in experiment [1], in [3] and in [6]. The values for the activity change, negative = inhibition in [2] and in [7] were -3.85% (inactive) and 2.08% (inactive), respectively. Moreover, the Potency in experiment [10] is > 20.6 µM (inactive). Besides, the Potency result in experiment [5] and in experiment [8] was “inactive” in each case. Also, the max response in experiment [7] (setting [11]) was -14.8%; in experiment [7] (setting [12]), -14.7%.
Consider `c1ccc2c(c1)CCC[C@@H]2C1=NCCN1`, for which the outcome in [1], in [3] and in experiment [6] was inactive. Also, the activity change, negative = inhibition in experiment [2] was 4.55% (inactive); in experiment [7], 1.29% (inactive). The Potency entry (in [5]; in experiment [8]; with C2A; in the experiment on CP191; in the experiment on CP217; with CP238) was “inactive” each time. The Potency result with CP250, in the experiment with CP256, in the experiment on FAB9, with JCK, in the experiment with PC49 and with SC27B was “inactive” each time. Moreover, the max response stood at 4.77% in [7] (setting [11]) and 6.92% in experiment [7] (setting [12]). The values for the activity, negative = inhibition in experiment [9] (setting [13]) and in experiment [9] (setting [14]) were 13.7% (inactive) and -0.664% (inactive), respectively.
